# Source: PubChem
# Only some compounds are listed: those with a hit (about 5.5% of all), similar ones and a draw of the others.
# RORgamma inh: inhibitors of mouse ROR gamma transcriptional activity; P51450; Drosophila S2 Gal4-RORgamma UAS-luciferase reporter, 20 h; Potency, µM (highest dose often 53.6 µM), without a hit: at the highest dose activity change, negative = inhibition, most hits filed as inhibitors; 5.4% of 310,000 active; further: potency means the concentration at half of the fitted maximal effect; on the % scale 0 is the no-effect control and ±100 the full control effect; nearly all actives have a fitted effect of over 60% in size
#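 Drosophila S2 cells stably expressing Gal4-DBD/mouse RORγ fusion under metallothionein promoter plus UAS-luciferase; compound 1 h, then 700 uM CuSO4 induction for 20 h at ambient temperature; inhibition read as reduced luminescence.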
# CtBP-E1A blk: inhibitors of CtBP/E1A interaction. AlphaScreen GST-E1A/His-CtBP binding, 1536-well; stronger effect = lower value. activity change, % (test concentration not listed). 0.49% of 340,000 active. AID 651724; in the data active means activity change below about -65%; inconclusive means mostly about -30% to -63%; further: on the % scale 0 is the no-effect control and ±100 the full control effect
#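 Protein mix (5X: 125 nM each GST-E1A, His-CtBP) was incubated with pinned compound 2 h at 37 deg C in dark, in 50 mM Tris pH 8.0 buffer with 300 mM NaCl. Glutathione donor and nickel acceptor beads followed; AlphaScreen signal read after 1 h.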
# CBFb-RUNX1 inh: blocks binding between human CBF-beta and RUNX1; Q01196+Q13951; AlphaScreen CBFb-His/RUNX1-biotin binding, biochemical; Potency, µM (series often up to 59.8 µM), without a hit: at the top dose activity, negative = inhibition, usual class: inhibitors; 230,000 tested, under 10 active; further: % of control where 0% means no effect
# Target sequence (Q01196 whole entry, looked up): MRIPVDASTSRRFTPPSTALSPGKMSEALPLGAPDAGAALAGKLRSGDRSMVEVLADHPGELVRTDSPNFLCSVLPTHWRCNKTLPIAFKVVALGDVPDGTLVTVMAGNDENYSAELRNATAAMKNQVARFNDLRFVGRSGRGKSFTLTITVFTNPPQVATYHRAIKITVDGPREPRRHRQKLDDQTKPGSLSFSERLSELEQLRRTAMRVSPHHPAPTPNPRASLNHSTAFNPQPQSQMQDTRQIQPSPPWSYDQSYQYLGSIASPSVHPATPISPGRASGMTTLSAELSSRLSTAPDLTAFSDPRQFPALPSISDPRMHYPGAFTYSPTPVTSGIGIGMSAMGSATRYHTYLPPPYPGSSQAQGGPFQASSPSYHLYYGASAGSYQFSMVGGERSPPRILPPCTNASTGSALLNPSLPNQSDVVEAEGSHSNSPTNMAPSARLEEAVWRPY
# Target sequence (Q13951 whole entry, looked up): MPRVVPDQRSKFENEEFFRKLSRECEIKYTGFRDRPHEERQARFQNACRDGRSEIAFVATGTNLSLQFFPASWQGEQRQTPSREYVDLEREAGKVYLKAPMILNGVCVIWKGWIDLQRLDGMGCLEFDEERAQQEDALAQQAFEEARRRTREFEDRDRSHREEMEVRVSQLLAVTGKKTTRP
#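 AlphaScreen proximity signal reports loss of binding between His-tagged CBF-beta and biotin-labelled RUNX1, each at 30 nM. Proteins are pre-associated for 20 minutes, compounds added for 15 minutes, then beads for 90 minutes, all at ambient temperature.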
# MBNL1 CUG block: MBNL1-poly(CUG) RNA binding inhibition | Potency, µM (top dose mostly 57.5 µM), inactives show at the top dose activity change, negative = inhibition, actives largely listed as inhibitors | AID 2675 | 0.036% of 280,000 active | TR-FRET MBNL1-His/biotin-(CUG)12 binding, 665/545 ratio; active means well fitted inhibition curve with a large enough effect in the signal ratio, with a control signal flat, not every such curve was filed as active; inconclusive means small, poorly fitted or top-dose-only effect, or effect the other way, or a change in a side signal; inactive means no such curve, though single readings can be large or run the other way; the % refers to the signal ratio; further: potency means the concentration at half of the fitted maximal effect; on the % scale 0 is the no-effect control and ±100 the full control effect
#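 TR-FRET between His-tagged MBNL1 and biotin-(CUG)12 RNA, detected with Tb anti-His antibody (0.055 ng/ul) and streptavidin-XL665 (5 nM), 60 min at room temperature. Compounds titrated 92 nM to 58 uM; 665/545 nm ratio normalized to buffer and complex controls.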
# Gal4-VP16 FLuc: inhibits Gal4-VP16 luciferase reporter, ROR gamma counter-screen; Drosophila S2 Gal4-VP16 UAS-luciferase, luminescence, 20 h; Potency, µM (series often up to 53.6 µM), for inactives: top-dose activity, negative = inhibition, actives largely listed as inhibitors; 3.5% of 310,000 active; AID 2546;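 further: Gal4-VP16 expression switched on by copper sulfate through the metallothionein promoter; potency means the concentration at half of the fitted maximal effect; on the % scale 0 is the no-effect control and ±100 the full control effect; nearly all actives have a fitted effect of over 50% in size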
# Six1-Eya2 inh: inhibitors of human Six1/Eya2 interaction | Q15475+O00167 | AlphaScreen GST-Six1/His-Eya2 binding, biochemical; stronger effect = lower value | activity change, % (no concentration beside the values) | 0.56% of 360,000 active | AID 651725; in the data active means activity change below about -65%; inconclusive means mostly about -30% to -63%; further: on the % scale 0 is the no-effect control and ±100 the full control effect
#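 Homogeneous AlphaScreen proximity assay pairing GST-Six1 with His-tagged Eya2 (added as 5X mix: 250 nM and 500 nM) in 50 mM Tris pH 8.0, 300 mM NaCl, 1 mM TCEP. Glutathione donor and nickel acceptor beads; 1 h, 37 °C, dark.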
# The depositor's hits bear a star; ? = inconclusive; / = not tested or not shown; [ ] = dose if it differs, or a comment. Unless noted, the call rests on the fitted dose curve; in most records, active means well fitted curve in the direction sought with a large enough effect; inconclusive means small, poorly fitted or top-dose-only effect, or another doubt; inactive means no such curve, though single readings can be large; an effect the other way counts as inactive or inconclusive.
SMILES,RORgamma inh,CtBP-E1A blk,CBFb-RUNX1 inh,MBNL1 CUG block,Gal4-VP16 FLuc,Six1-Eya2 inh
O=C(NNC(=O)c1cc(Cl)ccc1O)c1cccs1,13µM*,-8,/,1%,-8%,-9
CCOC(=O)Cc1csc(NC(=O)CSc2nnc(-c3ccc(F)cc3)o2)n1,4µM*,7,2%,0%,?,1
S=C(NCc1ccccc1)NCc1cccc(Cl)c1,10µM*,-9,/,2%,?,7
c1ccc(C(c2ccccc2)N2CCN(c3nc4ccccc4n4cnnc34)CC2)cc1,-91%,-13,5%,4%,13µM*,5
COc1ccc(-c2n[nH]c(=S)n2-c2ccccc2C)cc1OC,11µM*,0,/,-5%,?,-5
CN(CCn1ccnc1)Cc1cn(-c2ccccc2)nc1-c1ccc2c(c1)OCO2,-44%,3,-13%,-11%,-6%,-4
CCOCCCNC1=C(Cl)C(=O)c2ccccc2C1=O,-42%,?,?,?,?,?
CCN(CC)c1ccc(/C=N/NC(=O)c2c(-c3ccccc3)noc2C)cc1,11µM*,-14,/,?,?,-22
C=C(C)Cn1c(C)cc(C)c(S(=O)(=O)c2cccc(C)c2)c1=O,30%,-13,26%,-7%,-3%[10 µM],-9
O=C(CSc1nnc(SCc2ccc(Cl)cc2)s1)N/N=C/c1c[nH]c2ccccc12,11µM*,2,-1%,/,8.9µM*,-11
COc1ccc(S(=O)(=O)N(CCc2ccccc2)CC(=O)N/N=C/c2ccc3c(c2)OCO3)cc1,28%,-11,3%,?,-1%,1
Cc1[nH]n(-c2cccc3ccccc23)c(=O)c1/C=N/NC(=O)c1cccc([N+](=O)[O-])c1,2.8µM*,7,/,?,3.5µM*,-21
O=C(N/N=C\c1ccc(CNS(=O)(=O)c2ccc(Cl)cc2)o1)C(=O)Nc1ccc(Oc2ccccc2)cc1,13µM*,2,-27%,/,13µM*,-13
C[C@@H]([C@@H](O)c1ccccc1)N(C)C(=O)C(N)Cc1ccccc1 (some centres undefined),1%,-1,/,7%,5%,0
COc1cccc(CNC(=S)Nc2cc(OC)ccc2OC)c1,13µM*,-4,0%,-3%,?,-10
CCCCc1nc2n[nH]c(N)c2c2c1CCCC2,-1%,1,-3%,0%,6%,1
O=C(CNC(=S)NC(=O)c1ccc(Cl)cc1)c1ccccc1,10µM*,-15,7%,/,13µM*,5
Cc1nn(CC(=O)OCC(=O)c2ccc(OC(F)F)cc2)c(C)c1[N+](=O)[O-],/,26,/,/,/,14
Cn1ncc(Cl)c1C(=O)N/N=C/c1cccc(OC2CSC2)c1,-67%,0,-5%,0%[11.5 µM],1%,-5
CC(C)C(=O)N(Nc1nc2ccccc2s1)C(=O)C(C)C,3%,-19,7%,-4%,-15%,-13
CC(Sc1nc2ccccc2c(=O)n1CC1CCCO1)C(=O)Nc1ccc(S(N)(=O)=O)cc1 (centres undefined),/,5,/,/,/,-5
C=CCNC(=S)NNC(=O)COc1ccc(Cl)cc1Cl,21%,5,3%,-19%,1%,1
COC(=O)C(C(=O)OC)[C@@H](NC(=O)OCc1ccccc1)c1ccccc1,-7%,/,9%,/,-7%,/
Cc1coc2c(C)c3oc(=O)c(CCC(=O)N[C@@H](C)C(=O)N[C@@H](Cc4ccccc4)C(=O)O)c(C)c3cc12,13%,-80*,/,-10%,-8%,-69*
COc1ccc(-c2cc(C(F)(F)F)nc(S(=O)(=O)CCCC(=O)Nc3cccc(O)c3)n2)cc1OC,10µM*,13,8%,6%,11µM*,14
SMILES,RORgamma inh,CtBP-E1A blk,CBFb-RUNX1 inh,MBNL1 CUG block,Gal4-VP16 FLuc,Six1-Eya2 inh
COc1cc2[nH]c(=O)n(CCC(=O)N3CCc4ccccc4C3)c(=O)c2cc1OC,-17%,2,-3%,-2%,-2%,3
CC1=C(C(=O)N2CCOCC2)CC(CC(=O)NCc2cccs2)C(=O)N1Cc1ccc(F)cc1 (centres undefined),/,0,/,/,/,-2
COc1ccc(OC)c(-n2c(-c3cc(-c4ccccc4)n[nH]3)n[nH]c2=S)c1,7.9µM*,-9,-21%,/,?,-2
COc1ccc2ccc3c(c2c1)N=C[C@]1(O3)N(C)c2ccccc2C1(C)C,13µM*,-26,-22%,6%,?,-30
CCOc1ccccc1N(C)S(=O)(=O)c1ccc2c(c1)CCN2C(=O)CCC(=O)O,-13%,2,/,-7%,-4%,2
CCCCC(=O)NC(c1ccc([N+](=O)[O-])cc1)c1c(O)ccc2ccccc12 (centres undefined),?,-10,-27%,/,?,-12
CC(c1ccccc1F)n1cc(C(=O)NCc2ccncc2)nn1 (centres undefined),2.8µM*,8,5%,-4%,5%,5
COC(=O)[C@]12CCCCC=C1N(Cc1ccccc1)C(=O)[C@H](CC(=O)NCCCN1CCCC1=O)C2,/,-10,/,/,/,9
Cc1cccc(NC(=S)NC(C)C(c2ccccc2)N2CCN(C)CC2)c1C (centres undefined),11µM*,3,-9%,4%,-8%,-17
O=C1c2ccccc2C(=O)N1OS(=O)(=O)c1ccc(F)cc1,?,/,/,4%,?,2
O=C(O)CC(C(=O)O)C(=Cc1ccccc1)c1ccccc1 (centres undefined),/,3,/,/,/,-5
CCCN(CCC)Cc1c(C(=O)N/N=C/c2cccs2)nnn1-c1nonc1N,13µM*,-7,/,11%,?,-8
CCN(CC(=O)Nc1c(F)cccc1F)C(=O)c1cccc(-n2cccc2)c1,/,-3,/,/,/,-27
CC(CC(=O)N1CCN(c2cccc(Cl)c2)CC1)S(=O)(=O)c1ccc2c(c1)NC(=O)CO2 (centres undefined),-41%,0,/,-5%,14µM*,1
CCOC(=O)c1[nH]cnc1C(=O)Nc1ccc(C)cc1,13µM*,/,15%,12%,?,-3
CCOc1ccc(N=C2NC(=O)C(CC(=O)Nc3ccc(OC)cc3)S2)cc1 (centres undefined),-7%,/,4%,8%,19%,7
COc1cc(OC)c(C(=O)OCC(=O)NCCC2=CCCCC2)cc1OC,/,-22,/,/,/,-3
Cc1nc2ccccc2c(=O)n1/N=C/c1c(O)ccc2ccccc12,13µM*,?,-8%,5%,?,-27
COc1cc(S(=O)(=O)NCc2ccncc2)ccc1Br,27%,-5,/,-3%,7.1µM*,20
C#CCSc1nc2sc3c(c2c(=O)n1C)CCC3,16%,0,/,-10%,-2%,-4
COC(=O)[C@@]12C[C@@H](CC(=O)NCc3cccc(C(F)(F)F)c3)C(=O)N(Cc3cccc4ccccc34)C1=CCC(C)(C)C2,/,2,/,/,/,-10
CC(=O)NS(=O)(=O)c1ccc(NC(=S)NC(=O)C2CCC2)cc1,/,6,/,-2%,/,2
CCCCc1ccc(NC(=S)Nc2ccc(Cl)c(S(=O)(=O)N(C)C)c2)cc1,11µM*,1,-9%,/,?,-14
